# PubChem BioAssay (NCI)
# About 83,000 compounds went through this panel and 20% of them were active in at least one assay; those are over-represented in the sample as a whole.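 Percent growth is the endpoint: 0 to 100 indicates growth inhibition (40 means 60% inhibition), 0 means no net growth, and negative values indicate cell death.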 Unmarked numbers belong to inactive results. Active and inactive are the calls of the source. The calls were made as follows: active = growth percent below 10; inactive = the rest.
# Assays:
# Test in all cases: NCI-60 one-dose screen, 48 h (100 = growth as untreated, 0 = no growth, -100 = all killed)
# Details in all cases: 10 µM unless noted
# SK-MEL-2 melanoma = tested on: SK-MEL-2 melanoma
# EKVX NSCLC = tested on: EKVX NSCLC
# SN12C renal = tested on: SN12C renal
# UO-31 renal = tested on: UO-31 renal
# TK-10 renal = tested on: TK-10 renal
# ACHN renal = tested on: ACHN renal
# CAKI-1 renal = tested on: CAKI-1 renal
# CCRF-CEM leukemia = tested on: CCRF-CEM leukemia
# MOLT-4 leukemia = tested on: MOLT-4 leukemia
# A498 renal = tested on: A498 renal
Structure (SMILES),growth (SK-MEL-2 melanoma),growth (EKVX NSCLC),growth (SN12C renal),growth (UO-31 renal),growth (TK-10 renal),growth (ACHN renal),growth (CAKI-1 renal),growth (CCRF-CEM leukemia),growth (MOLT-4 leukemia),growth (A498 renal)
CCOC(=O)C(=O)CC(=O)c1ccccc1,96.9%,97.4%,100%,85.3%,113%,94.8%,95.4%,114%,104%,–
Cc1cc(Cl)cc(Cc2cc(Cl)cc(C)c2O)c1O,-18.1% (active),53.9%,2.59% (active),7.78% (active),34.6%,7.14% (active),3.84% (active),5.51% (active),-15.1% (active),–
CCOC(=O)N[C@H]1CCc2cc(OC)c(OC)c(OC)c2-c2ccc(SC)c(=O)cc21,32.2%,31.6%,26.8%,47%,43.7%,28.3%,19.7%,21.9%,9.15% (active),–
CC(C)N(C(=O)c1ccccc1)C(C)C,114%,104%,107%,104%,98.2%,108%,98.5%,–,111%,86.6%
CCCCCCCCCCCCCCCCOc1ccccc1NC(=O)CC(C)=O,92.1%,89.7%,63.9%,25.8%,114%,98.6%,92.5%,–,84.8%,93.5%
C=CCOc1ccc(Cl)cc1Cl,119%,103%,105%,93.5%,113%,102%,98%,–,52%,107%
COc1cc(C(=O)O)c(O)c(C(C)(C)C)c1,106%,102%,103%,92.9%,105%,109%,102%,–,98.1%,96.3%
OCCOc1ccc(-c2cc(-c3ccccn3)nc(-c3ccccn3)c2)cc1,37.6%,18.5%,11.7%,-14.5% (active),28%,3.04% (active),3.07% (active),3.02% (active),-6.16% (active),–
Oc1cccnc1CN1CCCC1,108%,106%,97.6%,92.1%,111%,105%,97%,–,94.2%,108%
CCN(CC)c1ccc2nc3ccc(N=Nc4ccc(N(C)C)cc4)cc3[n+](-c3ccccc3)c2c1,-37.1% (active),-75.2% (active),-49.5% (active),-55.1% (active),5.74% (active),-79.4% (active),-27.8% (active),–,-20.1% (active),-25.1% (active)
C#CC(O)c1ccccc1 (configuration not stated),106%,103%,104%,101%,99.5%,104%,103%,–,99.4%,94.2%
CCC(=O)Oc1c(C)cc(O)c2ccccc12,90.4%,97%,93.3%,51.8%,132%,77.5%,95.1%,–,64%,101%
COc1cc(OC)c2cc(C(=O)c3ccc(C#N)cc3)c(=O)oc2c1,103%,110%,81.6%,84.7%,97.7%,95.2%,84.6%,–,103%,99.1%
C=CCN1CCCC1=O,161%,96.8%,94.2%,101%,90.2%,109%,95.8%,–,93.8%,91%
CCCCCCCCCCCCCCCCCCSC(=N)N,97.6%,88.3%,65.6%,43.2%,65.5%,69.9%,79.4%,–,26.2%,84.7%
COc1ccc(C(=O)/C(=N/Nc2ccccc2)c2ccc(OC)cc2)cc1,96.2%,91.7%,91.5%,71.4%,112%,96.1%,73.9%,94.1%,85%,–
COc1cccc2c1Cc1ccccc1-2,110%,102%,108%,88.6%,134%,114%,98.3%,104%,113%,–

Structure (SMILES),growth (SK-MEL-2 melanoma),growth (EKVX NSCLC),growth (SN12C renal),growth (UO-31 renal),growth (TK-10 renal),growth (ACHN renal),growth (CAKI-1 renal),growth (CCRF-CEM leukemia),growth (MOLT-4 leukemia),growth (A498 renal)
CCC1CCC(C)NC1 (configuration not stated),115%,92.5%,106%,93.5%,97.3%,102%,102%,–,105%,65.6%
COC1(OC)C2(Cl)C(Cl)=C(Cl)C1(Cl)C1COCC12 (configuration not stated),89.7%,104%,99.2%,91.6%,94.7%,108%,93.9%,–,102%,87.6%
CC(C)OCC(CCl)OC(=O)Nc1ccccc1 (configuration not stated),102%,104%,96.7%,80.9%,91.7%,105%,98.2%,–,99.9%,103%
COc1ccc(NNS(=O)(=O)O)cc1,103%,104%,89.9%,90.4%,103%,97.4%,98.5%,–,105%,69.5%
O=C1C=CC(=O)C2=C1CCCC2,110%,69.1%,98.7%,70.9%,132%,90%,79%,–,31.1%,132%
CC(=O)N(C)N=Nc1ccc(C)cc1,101%,101%,100%,81.6%,92.7%,108%,98.6%,–,112%,100%
Nc1c(Br)cc(O)c2c1C(=O)c1ccccc1C2=O,55.4%,96.6%,80.9%,85.1%,91.1%,97.1%,83.8%,–,50.1%,76.4%
C=C1C(=O)C2CCN1CC2,105%,103%,101%,89.1%,99.9%,86.8%,92%,–,78.2%,97.6%
C=CCc1cc(OC)c(O)c(OC)c1,102%,101%,102%,92.5%,113%,102%,97.6%,109%,102%,–
Cc1ccc(O)c(N)c1,112%,136%,107%,87.9%,127%,97%,215%,–,123%,127%
Cc1cc(C(=O)NN)c(C#N)c(=O)[nH]1,100%,109%,88.4%,88.3%,115%,105%,96.8%,–,111%,95.7%
CN(C)c1ccc2nc3ccc(=[N+](C)C)cc-3oc2c1,58.1%,29.8%,-39.7% (active),65.1%,70%,70.5%,70.3%,–,4.76% (active),94.8%
CC(c1ccccc1)N(C)C (configuration not stated),84%,122%,99.7%,71.4%,135%,109%,96.5%,–,84.3%,139%
COc1cc(C(=O)NC(=S)NCc2ccncc2)cc(OC)c1OC,89.5%,99.4%,102%,77.4%,103%,94.2%,91.4%,99.5%,86.1%,–
C=C1CC2(OC1=O)C(=O)N(C)c1ccc(I)cc12 (configuration not stated),-73.1% (active),-46.4% (active),-12% (active),-66% (active),-80.9% (active),-84.5% (active),-91.3% (active),–,-50.1% (active),-13.6% (active)
CCN1CCCC(N2c3ccccc3Sc3ccccc32)C1 (configuration not stated),97.4%,116%,101%,79.1%,78.8%,98.5%,101%,–,96.3%,100%
